Results filed as inconclusive are left out. A call without a number means that no potency is given here. The source made the active and inactive calls. Calls follow the shape of the full dose curve.
Assay: qHTS assay to identify small molecule agonists of the endoplasmic reticulum stress response signaling pathway - cell viability counter screen (AID 1159517);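 also: HeLa cells carrying an ER stress response element beta-lactamase reporter; nearly all actives have a fitted effect of over 50% in size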
Settings: ESRE-bla HeLa viability, CellTiter-Glo luminescence, 5 h; series mostly up to 61 µM
Method in brief: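 CellTiter-Glo was added to wells already read for beta-lactamase FRET, and luminescence was recorded 30 min later. Cells: ESRE-bla HeLa, 1,500 per well, compound exposure 5 hr at 37 C.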

SMILES	Potency
C#CC(C)N(C)C(=O)Nc1ccc(Cl)cc1 (centres undefined)	inactive
CC(C)(C)OC(=O)c1ccc(O)cc1	inactive
CCN(C)C(=O)Oc1cccc([C@H](C)N(C)C)c1	inactive
CC(=O)c1ccc2c(c1)Cc1ccccc1-2	inactive
CCN1CCc2nc(N)oc2CC1	inactive
COc1nccnc1NS(=O)(=O)c1ccc(N)cc1	inactive
BrCCCCCBr	inactive
c1ccc2c(c1)ccc1c3ccccc3ccc21	inactive
CCC(C=O)CC	inactive
CN(CCOc1ccc(NS(C)(=O)=O)cc1)CCc1ccc(NS(C)(=O)=O)cc1	inactive
O=C1c2ccccc2C(=O)N1CCl	inactive
CN(C)CCOCCO	inactive
CCOC(=O)CC(=O)c1ccccc1	inactive
O=C(O)c1ccc(Cl)cc1Cl	inactive
CN(C)c1ccc(C=O)cc1	inactive
CCOc1cc(NC(C)=O)ccc1C(=O)OC	inactive
CC(=C(CCOC(=O)C(C)C)SSC(CCOC(=O)C(C)C)=C(C)N(C=O)Cc1cnc(C)nc1N)N(C=O)Cc1cnc(C)nc1N	inactive
C[C@@H](Oc1ccc(CNC(=O)c2cccnc2Oc2ccc3c(c2)OCO3)c(F)c1)C(=O)O	inactive
O=C(NCCN1CCOCC1)c1ccc(Cl)cc1	inactive
N[C@@H](COP(=O)(O)O)C(=O)O	inactive
COCCOCCOCCOCCO	inactive
CCCCCCCC/C=C\CCCCCCCC(=O)OCCCC	inactive
Cc1ccsc1/C=C/C1=NCCCN1C	inactive
CNC(=O)[C@H]1O[C@@H](n2cnc3c(NCc4cc(Cl)ccc4OCc4cc(C)no4)ncnc32)[C@H](O)[C@@H]1N	inactive
